Source: PubChem BioAssay (NCI)
The panel holds about 79,000 compounds, 15% with a hit somewhere; the sample as a whole holds those more often. Unmarked numbers belong to inactive results. The source made the active and inactive calls. Rule as the data show it: active = growth inhibition above about 70%; inactive = the rest.

experiment: NCI Yeast Anticancer Drug Screen. Data for the wt2 strain (AID 169);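 also: 0% = growth of vehicle-treated yeast cultures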; details: S. cerevisiae wt2 strain growth inhibition; at 100.0 µM; hits give high values
In short: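 Read-out: growth inhibition versus vehicle-treated control cultures after compound exposure of the yeast strain.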

SMILES	growth inhibition
Cc1cccc2c(C(O)CBr)cc(-c3ccc(Cl)cc3)nc12 (stereo unspecified)	88% (active)
CN(C)C[C@H]1CC[C@@H](CN(C)C)C1=O	99% (active)
CC1=C(SCCO)C(=O)c2ccccc2C1=O	17%
COC(=O)CCNc1c2ccccc2nc2cccc([N+](=O)[O-])c12	99% (active)
CC(/C=C/c1ccc2c(c1)OCO2)[N+](=O)[O-] (stereo unspecified)	100% (active)
COC(=O)C1=C(C)NC(C)=C(C(=O)OCCCN2CCC(c3ccccc3)(c3ccccc3)CC2)C1c1cccc([N+](=O)[O-])c1 (stereo unspecified)	91% (active)
CCOC(=O)c1cnc2c(C(F)(F)F)cccc2c1N=[N+]=[N-]	99% (active)
O=[N+]([O-])c1cc2no[n+]([O-])c2cc1N1CCCCC1	98% (active)
COC(=O)c1ccc(NCC2=CC(=O)C=CC2=O)cc1O	92% (active)
S=C(Nc1ccc(Cl)c(Cl)c1)SCc1ccc2c(c1)OCO2	97% (active)
O=S(=O)(CCCl)c1ccccc1Cl	99% (active)
CN(C)c1ccc(Sc2ccc3nc(N)nc(N)c3c2)cc1	1%
CC(C)C1=CCC2C(=C1)CCC1C(C)(C(=O)O)CCCC21C (stereo unspecified) (tested in a mixture with another compound)	93% (active)
Cc1ccc(S(=O)(=O)Oc2cc(Cl)c(Cl)cc2Cl)cc1	-8%
CSC(=S)Nc1cc(C)ccn1	70% (active)
CC(C)c1cc(C(C)C)c(O)c(C([O-])[O-])c1.CC(C)c1cc(C(C)C)c(O)c(C([O-])[O-])c1.CC(C)c1cc(C(C)C)c(O)c(C([OH2+])[OH2+])c1.CC(C)c1cc(C(C)C)c(O)c(C([OH2+])[OH2+])c1.[Cu+2].[Cu+2].[OH3+].[OH3+]	93% (active)
